Laboratory results taken from PubChem BioAssay AID1159580 (chemical genetic matrix, 2015).
The campaign covered roughly 5,500 compounds. About 2,000 (36%) were called active. Not shown: some 18% with an inconclusive outcome. Rule as the data show it: active = normalized growth mostly below about 0.91 (no sharp cut-off); inconclusive = no clear call, values can overlap the other calls; inactive = mostly above about 0.92. This is one part of the list.

Experiment: chemical genetic growth profiling, strain panel (AID 1159580);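 also: tested at 20 µM; growth read once vehicle control cultures reached saturation at 30 °C; 1 = growth at the plate median or of vehicle wells; lower values mean less growth of the strain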
Settings: growth OD

Measured: normalized growth

CC1(C)C(O)CC(O)C2(C)C1CC(O)C1(C)C2CCC2(C)C(c3ccoc3)OC(=O)C3OC321 (stereo not drawn)
inactive: S. cerevisiae deletion strains, locus YAL021C, strain ccr4, hits give low values 0.989 | S. cerevisiae deletion strains, locus YAL026C, strain drs2, hits give low values 0.983 | S. cerevisiae deletion strains, locus YAL030W, strain snc1, hits give low values 0.998 | S. cerevisiae deletion strains, locus YBL061C, strain skt5, hits give low values 1.01 | S. cerevisiae deletion strains, locus YBR009C, strain hhf1, hits give low values 0.999 | S. cerevisiae deletion strains, locus YBR021W, strain FUR4, hits give low values 0.974 | S. cerevisiae deletion strains, locus YBR023C, strain chs3, hits give low values 0.997 | S. cerevisiae deletion strains, locus YBR171W, strain sec66, hits give low values 0.988 | S. cerevisiae deletion strains, locus YBR229C, strain ROT2, hits give low values 1.01 | S. cerevisiae deletion strains, locus YBR231C, strain swc5, hits give low values 0.999 | S. cerevisiae deletion strains, locus YBR279W, strain paf1, hits give low values 0.992 | S. cerevisiae deletion strains, locus YCL011C, strain gbp2, hits give low values 0.976 | S. cerevisiae deletion strains, locus YCL016C, strain dcc1, hits give low values 0.985 | S. cerevisiae deletion strains, locus YCL029C, strain bik1, hits give low values 1.01 | S. cerevisiae deletion strains, locus YCL061C, strain MRC1, hits give low values 1.01 | S. cerevisiae deletion strains, locus YCL069W, strain vba3, hits give low values 1 | S. cerevisiae deletion strains, locus YCR088W, strain abp1, hits give low values 0.988 | S. cerevisiae deletion strains, locus YDL005C, strain med2, hits give low values 0.974 | S. cerevisiae deletion strains, locus YDL035C, strain GPR1, hits give low values 1.02 | S. cerevisiae deletion strains, locus YDL040C, strain nat1, hits give low values 0.991 | S. cerevisiae deletion strains, locus YDL074C, strain BRE1, hits give low values 0.998 | S. cerevisiae deletion strains, locus YDL101C, strain DUN1, hits give low values 1.02 | S. cerevisiae deletion strains, locus YDL185W, strain tfp1, hits give low values 1.03 | S. cerevisiae deletion strains, locus YDL192W, strain arf1, hits give low values 1.02 | S. cerevisiae deletion strains, locus YDR001C, strain nth1, hits give low values 0.994 | S. cerevisiae deletion strains, locus YDR069C, strain doa4, hits give low values 0.98 | S. cerevisiae deletion strains, locus YDR101C, strain arx1, hits give low values 1.01 | S. cerevisiae deletion strains, locus YDR137W, strain rgp1, hits give low values 0.988 | S. cerevisiae deletion strains, locus YDR150W, strain NUM1, hits give low values 0.998 | S. cerevisiae deletion strains, locus YDR159W, strain sac3, hits give low values 1.01 | S. cerevisiae deletion strains, locus YDR162C, strain NBP2, hits give low values 1.01 | S. cerevisiae deletion strains, locus YDR195W, strain ref2 0.953 | S. cerevisiae deletion strains, locus YDR297W, strain sur2, hits give low values 0.986 | S. cerevisiae deletion strains, locus YDR318W, strain mcm21, hits give low values 1.03 | S. cerevisiae deletion strains, locus YDR334W, strain swr1, hits give low values 0.985 | S. cerevisiae deletion strains, locus YDR335W, strain msn5, hits give low values 0.987 | S. cerevisiae deletion strains, locus YDR388W, hits give low values 1.02 | S. cerevisiae deletion strains, locus YDR392W, strain spt3, hits give low values 1.02 | S. cerevisiae deletion strains, locus YDR502C, strain sam2, hits give low values 1.02 | S. cerevisiae deletion strains, locus YEL003W, strain gim4, hits give low values 1.01 | S. cerevisiae deletion strains, locus YEL037C, strain rad23, hits give low values 0.987 | S. cerevisiae deletion strains, locus YEL061C, strain CIN8 (second series), hits give low values 0.989 | S. cerevisiae deletion strains, locus YEL061C, strain CIN8, hits give low values 0.998 | S. cerevisiae deletion strains, locus YER015W, strain faa2, hits give low values 0.994 | S. cerevisiae deletion strains, locus YER016W, strain bim1, hits give low values 0.999 | S. cerevisiae deletion strains, locus YER110C, hits give low values 1.04 | S. cerevisiae deletion strains, locus YER111C, strain swi4, hits give low values 0.98 | S. cerevisiae deletion strains, locus YER155C, strain BEM2 (second series), hits give low values 1.01 | S. cerevisiae deletion strains, locus YER155C, strain BEM2, hits give low values 0.99 | S. cerevisiae deletion strains, locus YER167W, strain BCK2, hits give low values 1 | S. cerevisiae deletion strains, locus YFR010W, strain ubp6, hits give low values 1.01 | S. cerevisiae deletion strains, locus YGL078C, strain dbp3, hits give low values 1.03 | S. cerevisiae deletion strains, locus YGL086W, strain mad1, hits give low values 1 | S. cerevisiae deletion strains, locus YGL167C, strain pmr1, hits give low values 0.994 | S. cerevisiae deletion strains, locus YGL173C, strain kem1, hits give low values 0.985 | S. cerevisiae deletion strains, locus YGL227W, strain vid30, hits give low values 0.983 | S. cerevisiae deletion strains, locus YGL240W, strain doc1, hits give low values 1.02 | S. cerevisiae deletion strains, locus YGL248W, strain PDE1, hits give low values 1.01 | S. cerevisiae deletion strains, locus YGL253W, strain hxk2, hits give low values 0.962 | S. cerevisiae deletion strains, locus YGR078C, strain PAC10, hits give low values 1.01 | S. cerevisiae deletion strains, locus YGR135W, strain pre9, hits give low values 1.03 | S. cerevisiae deletion strains, locus YGR229C, strain SMI1, hits give low values 1 | S. cerevisiae deletion strains, locus YGR252W, strain gcn5, hits give low values 1.01 | S. cerevisiae deletion strains, locus YHR013C, strain ard1, hits give low values 0.959 | S. cerevisiae deletion strains, locus YHR027C, strain rpn1, hits give low values 1 | S. cerevisiae deletion strains, locus YHR030C, strain SLT2, hits give low values 1.01 | S. cerevisiae deletion strains, locus YHR079C, strain IRE1 (second series), hits give low values 1.02 | S. cerevisiae deletion strains, locus YHR094C, strain hxt1, hits give low values 1.02 | S. cerevisiae deletion strains, locus YHR129C, strain ARP1, hits give low values 0.999 | S. cerevisiae deletion strains, locus YHR142W, strain chs7, hits give low values 0.972 | S. cerevisiae deletion strains, locus YHR200W, strain rpn10, hits give low values 1.01 | S. cerevisiae deletion strains, locus YIL066C, strain RNR3, hits give low values 1.02 | S. cerevisiae deletion strains, locus YIL073C, strain SPO22, hits give low values 1.08 | S. cerevisiae deletion strains, locus YIL125W, strain kgd1, hits give low values 1.01 | S. cerevisiae deletion strains, locus YIR030C, strain dcg1, hits give low values 1.02 | S. cerevisiae deletion strains, locus YJL092W, strain hpr5, hits give low values 0.997 | S. cerevisiae deletion strains, locus YJL095W, strain BCK1 (second series), hits give low values 0.983 | S. cerevisiae deletion strains, locus YJL095W, strain BCK1, hits give low values 1 | S. cerevisiae deletion strains, locus YJL115W, strain asf1, hits give low values 1 | S. cerevisiae deletion strains, locus YJL129C, strain trk1, hits give low values 0.959 | S. cerevisiae deletion strains, locus YJL134W, strain LCB3, hits give low values 0.996 | S. cerevisiae deletion strains, locus YJL154C, strain vps35, hits give low values 0.991 | S. cerevisiae deletion strains, locus YJL164C, strain tpk1, hits give low values 0.989 | S. cerevisiae deletion strains, locus YJL166W, strain qcr8, hits give low values 0.982 | S. cerevisiae deletion strains, locus YJL168C, strain set2, hits give low values 1.01 | S. cerevisiae deletion strains, locus YJL187C, strain SWE1 (second series), hits give low values 1.01 | S. cerevisiae deletion strains, locus YKL009W, strain mrt4, hits give low values 0.962 | S. cerevisiae deletion strains, locus YKL068W, hits give low values 1.01 | S. cerevisiae deletion strains, locus YKL085W, strain MDH1 (second series), hits give low values 1 | S. cerevisiae deletion strains, locus YKL085W, strain MDH1, hits give low values 1 | S. cerevisiae deletion strains, locus YKL160W, strain elf1, hits give low values 0.991 | S. cerevisiae deletion strains, locus YKL190W, strain CNB1, hits give low values 0.996 | S. cerevisiae deletion strains, locus YKR001C, strain vps1, hits give low values 1.01 | S. cerevisiae deletion strains, locus YKR026C, strain gcn3, hits give low values 0.989 | S. cerevisiae deletion strains, locus YKR091W, strain srl3, hits give low values 0.986 | S. cerevisiae deletion strains, locus YLL001W, strain dnm1, hits give low values 0.989 | S. cerevisiae deletion strains, locus YLL026W, hits give low values 1 | S. cerevisiae deletion strains, locus YLL041C, strain sdh2, hits give low values 1 | S. cerevisiae deletion strains, locus YLR027C, strain aat2, hits give low values 0.999 | S. cerevisiae deletion strains, locus YLR039C, strain RIC1, hits give low values 1.06 | S. cerevisiae deletion strains, locus YLR058C, strain SHM2, hits give low values 1.02 | S. cerevisiae deletion strains, locus YLR102C, strain apc9, hits give low values 1.02 | S. cerevisiae deletion strains, locus YLR221C, strain rsa3, hits give low values 0.993 | S. cerevisiae deletion strains, locus YLR258W, strain gsy2, hits give low values 0.994 | S. cerevisiae deletion strains, locus YLR262C, strain YPT6 (second series), hits give low values 0.994 | S. cerevisiae deletion strains, locus YLR262C, strain YPT6, hits give low values 1.07 | S. cerevisiae deletion strains, locus YLR268W, strain sec22, hits give low values 1.01 | S. cerevisiae deletion strains, locus YLR320W, strain mms22, hits give low values 1 | S. cerevisiae deletion strains, locus YLR330W, strain CHS5, hits give low values 1.01 | S. cerevisiae deletion strains, locus YLR342W, strain FKS1, hits give low values 0.999 | S. cerevisiae deletion strains, locus YLR357W, strain rsc2, hits give low values 0.995 | S. cerevisiae deletion strains, locus YLR370C, strain arc18, hits give low values 0.981 | S. cerevisiae deletion strains, locus YLR371W, strain rom2, hits give low values 0.954 | S. cerevisiae deletion strains, locus YLR384C, strain iki3, hits give low values 0.977 | S. cerevisiae deletion strains, locus YLR418C, strain cdc73, hits give low values 1.02 | S. cerevisiae deletion strains, locus YML016C, strain PPZ1, hits give low values 1.01 | S. cerevisiae deletion strains, locus YML032C, strain rad52, hits give low values 1 | S. cerevisiae deletion strains, locus YML120C, strain ndi1, hits give low values 0.991 | S. cerevisiae deletion strains, locus YML124C, strain tub3, hits give low values 1.01 | S. cerevisiae deletion strains, locus YMR058W, strain fet3, hits give low values 0.998 | S. cerevisiae deletion strains, locus YMR078C, strain ctf18, hits give low values 1.03 | S. cerevisiae deletion strains, locus YMR125W, strain sto1, hits give low values 0.98 | S. cerevisiae deletion strains, locus YMR129W, hits give low values 0.989 | S. cerevisiae deletion strains, locus YMR205C, strain PFK2, hits give low values 0.999 | S. cerevisiae deletion strains, locus YMR223W, strain ubp8, hits give low values 1.02 | S. cerevisiae deletion strains, locus YMR231W, strain pep5, hits give low values 0.987 | S. cerevisiae deletion strains, locus YMR307W, strain GAS1, hits give low values 1.02 | S. cerevisiae deletion strains, locus YNL067W, strain RPL9B, hits give low values 1.02 | S. cerevisiae deletion strains, locus YNL071W, strain lat1, hits give low values 0.998 | S. cerevisiae deletion strains, locus YNL128W, strain TEP1, hits give low values 1.02 | S. cerevisiae deletion strains, locus YNL153C, strain GIM3, hits give low values 1.01 | S. cerevisiae deletion strains, locus YNL209W, strain ssb2, hits give low values 1.01 | S. cerevisiae deletion strains, locus YNL233W, strain BNI4, hits give low values 0.995 | S. cerevisiae deletion strains, locus YNL248C, strain rpa49, hits give low values 0.964 | S. cerevisiae deletion strains, locus YNL250W, strain rad50, hits give low values 1.03 | S. cerevisiae deletion strains, locus YNL271C, strain bni1, hits give low values 1.03 | S. cerevisiae deletion strains, locus YNL298W, strain CLA4, hits give low values 1.02 | S. cerevisiae deletion strains, locus YNL307C, strain MCK1, hits give low values 1.03 | S. cerevisiae deletion strains, locus YNL322C, strain KRE1 (second series), hits give low values 0.988 | S. cerevisiae deletion strains, locus YNR049C, strain mso1, hits give low values 0.999 | S. cerevisiae deletion strains, locus YNR052C, strain pop2, hits give low values 1 | S. cerevisiae deletion strains, locus YOL006C, strain TOP1, hits give low values 1.13 | S. cerevisiae deletion strains, locus YOL012C, strain htz1 0.879 | S. cerevisiae deletion strains, locus YOL147C, strain pex11, hits give low values 1.01 | S. cerevisiae deletion strains, locus YOR001W, strain rrp6, hits give low values 1 | S. cerevisiae deletion strains, locus YOR061W, strain CKA2, hits give low values 1.02 | S. cerevisiae deletion strains, locus YOR069W, strain VPS5, hits give low values 1 | S. cerevisiae deletion strains, locus YOR070C, strain gyp1, hits give low values 1 | S. cerevisiae deletion strains, locus YOR080W, strain dia2, hits give low values 0.983 | S. cerevisiae deletion strains, locus YOR083W, strain WHI5, hits give low values 0.994 | S. cerevisiae deletion strains, locus YOR106W, strain vam3, hits give low values 0.996 | S. cerevisiae deletion strains, locus YOR136W, strain idh2, hits give low values 1.03 | S. cerevisiae deletion strains, locus YOR144C, strain elg1, hits give low values 1.02 | S. cerevisiae deletion strains, locus YOR184W, strain ser1, hits give low values 1.03 | S. cerevisiae deletion strains, locus YOR265W, strain rbl2, hits give low values 1 | S. cerevisiae deletion strains, locus YOR270C, strain vph1, hits give low values 0.914 | S. cerevisiae deletion strains, locus YOR290C, strain snf2, hits give low values 0.967 | S. cerevisiae deletion strains, locus YOR316C, strain cot1, hits give low values 1.02 | S. cerevisiae deletion strains, locus YPL051W, strain arl3, hits give low values 1 | S. cerevisiae deletion strains, locus YPL078C, strain atp4, hits give low values 0.986 | S. cerevisiae deletion strains, locus YPL106C, strain sse1, hits give low values 0.988 | S. cerevisiae deletion strains, locus YPL240C, strain hsp82, hits give low values 0.983 | S. cerevisiae deletion strains, locus YPR119W, strain clb2, hits give low values 1.01 | S. cerevisiae deletion strains, locus YPR141C, strain kar3, hits give low values 1.03 | S. cerevisiae deletion strains, locus YPR163C, strain tif3, hits give low values 1.03 | S. cerevisiae deletion strains, locus YPR167C, strain met16, hits give low values 1.02 | S. cerevisiae deletion strains, strain wtn01, hits give low values 1.02 | S. cerevisiae strains, strain wild type, hits give low values 1.02
